Here are results for 11 molecules from ChEMBL document CHEMBL3988442, “University of Dundee, Small-Polar-MMV Screening Library” (2021).

Holding throughout (set-up): scale not given: direction of the effect not stated beside the values
The target of assay [1] is Protein translocase subunit SecA (Escherichia coli (strain K12)) (UniProt P10408). The experiment in a line: Assay to Identify E. coli SecA ATPase Inhibitors. Format: functional. To be noted: 30 µM.
Assay [2] concerns the target T1, Ubiquitin-activating enzyme e1, putative (Leishmania donovani (strain BPK282A1)) (UniProt E9BSI1).
T1 sequence (whole entry): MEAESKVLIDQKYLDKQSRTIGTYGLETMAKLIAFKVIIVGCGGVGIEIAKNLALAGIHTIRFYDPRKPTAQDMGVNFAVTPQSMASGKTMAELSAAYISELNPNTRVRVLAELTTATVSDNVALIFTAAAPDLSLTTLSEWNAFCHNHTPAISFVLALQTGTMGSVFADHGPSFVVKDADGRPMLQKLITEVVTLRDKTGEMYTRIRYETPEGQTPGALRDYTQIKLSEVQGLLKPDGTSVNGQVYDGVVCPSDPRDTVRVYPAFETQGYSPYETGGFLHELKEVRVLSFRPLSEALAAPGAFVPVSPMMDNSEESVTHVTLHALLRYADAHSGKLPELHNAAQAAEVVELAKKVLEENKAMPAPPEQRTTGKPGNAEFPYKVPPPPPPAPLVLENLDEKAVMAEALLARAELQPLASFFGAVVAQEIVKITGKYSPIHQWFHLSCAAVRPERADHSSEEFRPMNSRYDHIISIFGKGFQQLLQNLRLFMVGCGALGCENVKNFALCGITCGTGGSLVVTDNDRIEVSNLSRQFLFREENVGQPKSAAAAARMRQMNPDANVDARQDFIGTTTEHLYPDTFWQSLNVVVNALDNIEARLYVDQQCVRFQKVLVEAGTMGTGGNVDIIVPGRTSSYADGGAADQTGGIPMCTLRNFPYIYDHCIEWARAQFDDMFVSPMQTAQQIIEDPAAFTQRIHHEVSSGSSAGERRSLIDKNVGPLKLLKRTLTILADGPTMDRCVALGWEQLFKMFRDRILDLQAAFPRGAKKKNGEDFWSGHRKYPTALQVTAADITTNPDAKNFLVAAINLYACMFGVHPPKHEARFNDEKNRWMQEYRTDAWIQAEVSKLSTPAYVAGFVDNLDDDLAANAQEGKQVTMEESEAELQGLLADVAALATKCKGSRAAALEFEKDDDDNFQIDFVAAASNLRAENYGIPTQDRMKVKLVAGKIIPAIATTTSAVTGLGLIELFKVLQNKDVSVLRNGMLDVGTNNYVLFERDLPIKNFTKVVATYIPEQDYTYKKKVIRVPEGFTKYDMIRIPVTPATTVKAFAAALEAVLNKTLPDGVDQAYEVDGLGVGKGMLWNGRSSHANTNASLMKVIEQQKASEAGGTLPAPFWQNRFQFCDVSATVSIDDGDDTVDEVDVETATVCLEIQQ
In words: Leishmania donovani Ubiquitin Activating Enzyme (LdE1). As to conditions: 30 µM. Format: functional.

In assay [3] the target is AMP-activated protein kinase, AMPK (Homo sapiens) (UniProt P54646+O43741+P54619+Q9UGJ0+Q9Y478+Q13131+Q9UGI9). The experiment in a line: AMP-dependent Kinase enzyme assay. An in vitro enzyme assay that detects ADP turnover that is directly proportional to AMPK activity. This uses naive AMPK that is activated during the assay with MK-8722. To be noted: 30 µM. Format: functional.

Assay [4] concerns the target Sialic acid-binding Ig-like lectin 9 (Homo sapiens) (UniProt Q9Y336). In words: Hs-Siglec9 ALPHAscreen SOP 20170721. As to conditions: 10 µM. A general note: Bead proximity is the source of the signal in Alpha formats.
In the next assay the test system is Trypanosoma cruzi. In words: Trypanosoma cruzi phosphomannomutase and mannose-1-phosphate guanylyltransferase assay. To be noted: 10 µM. Format: functional.
The target of assay [5] is T2, Arginase-2, mitochondrial (Homo sapiens) (UniProt P78540).
T2 sequence (whole entry): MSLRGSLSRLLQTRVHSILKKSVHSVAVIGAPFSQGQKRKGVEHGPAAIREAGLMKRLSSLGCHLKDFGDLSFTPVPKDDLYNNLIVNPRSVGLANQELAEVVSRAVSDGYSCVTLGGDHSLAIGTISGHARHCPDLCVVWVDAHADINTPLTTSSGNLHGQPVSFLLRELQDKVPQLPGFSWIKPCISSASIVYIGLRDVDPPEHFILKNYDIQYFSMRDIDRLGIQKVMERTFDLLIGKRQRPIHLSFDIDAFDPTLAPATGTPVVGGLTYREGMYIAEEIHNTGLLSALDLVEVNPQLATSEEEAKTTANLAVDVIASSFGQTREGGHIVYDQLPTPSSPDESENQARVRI
The experiment in a line: in vitro enzyme assay to detect the production of urea directly proportional to the activity of Arginase II. Note: in the data most compounds retested in dose-response had high values. It is filed as functional. As to conditions: 33.3 µM.

The target of assay [6] is T3, Proteasome subunit beta (Trypanosoma cruzi) (UniProt O96673).
T3 sequence (whole entry): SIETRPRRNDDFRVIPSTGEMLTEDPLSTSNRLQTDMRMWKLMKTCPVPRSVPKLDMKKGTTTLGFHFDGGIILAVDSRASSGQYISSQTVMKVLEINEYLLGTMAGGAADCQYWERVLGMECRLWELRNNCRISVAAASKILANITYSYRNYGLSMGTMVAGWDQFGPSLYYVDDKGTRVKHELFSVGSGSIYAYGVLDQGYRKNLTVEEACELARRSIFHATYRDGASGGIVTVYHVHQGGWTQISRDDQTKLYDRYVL
The experiment in a line: Trypanosoma cruzi proteasome chymotrypsin-like activity (TcProtChymo) assay. Note: in the data most compounds retested in dose-response had high values. Format: functional. To be noted: 9.37 µM.

The species entered for another assay is Homo sapiens. In words: To identify inhibition of the IFN signalling (Jak-Stat) pathway via expression of an eGFP reporter gene under the control of an IFN-stimulated response element (ISRE) containing MxA promoter. Format: functional. To be noted: 30 µM.
Assay [7] addresses T4, Tyrosyl-tRNA synthetase, putative (Trypanosoma cruzi (strain CL Brener)) (UniProt Q4DSP6).
T4 sequence (whole entry): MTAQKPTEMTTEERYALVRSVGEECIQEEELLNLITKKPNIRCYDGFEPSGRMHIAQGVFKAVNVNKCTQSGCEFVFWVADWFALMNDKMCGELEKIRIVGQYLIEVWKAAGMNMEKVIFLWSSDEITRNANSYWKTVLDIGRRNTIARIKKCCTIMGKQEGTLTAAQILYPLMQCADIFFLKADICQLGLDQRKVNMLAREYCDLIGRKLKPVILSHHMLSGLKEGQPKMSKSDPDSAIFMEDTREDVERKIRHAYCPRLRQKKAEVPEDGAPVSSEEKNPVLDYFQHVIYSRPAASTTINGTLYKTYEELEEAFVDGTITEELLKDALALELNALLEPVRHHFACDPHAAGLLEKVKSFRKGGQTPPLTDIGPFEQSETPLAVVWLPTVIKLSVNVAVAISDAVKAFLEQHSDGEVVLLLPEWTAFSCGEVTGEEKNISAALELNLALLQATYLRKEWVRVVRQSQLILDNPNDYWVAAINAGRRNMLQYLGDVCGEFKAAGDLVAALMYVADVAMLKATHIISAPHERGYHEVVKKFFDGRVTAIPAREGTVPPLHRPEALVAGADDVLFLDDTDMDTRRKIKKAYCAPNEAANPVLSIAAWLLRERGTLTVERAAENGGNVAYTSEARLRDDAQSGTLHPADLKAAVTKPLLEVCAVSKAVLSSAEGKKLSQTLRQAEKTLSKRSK
The experiment in a line: Trypanosoma cruzi tyrosyl tRNA synthetase (TcYRS) _High Tyrosine SOP. Note: in the data most compounds retested in dose-response had high values. Format: functional. As to conditions: 30 µM.

Assay [8] addresses T4, Tyrosyl-tRNA synthetase, putative (Trypanosoma cruzi (strain CL Brener)). In words: Trypanosoma cruzi tyrosyl tRNA synthetase (TcYRS) SOP. As to conditions: 30 µM. Format: functional.
For assay [9], the target named is Chromo domain-containing protein 1 (Saccharomyces cerevisiae (strain ATCC 204508 / S288c) (Baker's yeast)) (UniProt P32657). The experiment in a line: ScCHD-1 Enzyme Inhibition Assay. Note: in the data most compounds retested in dose-response had high values. It is filed as functional. To be noted: 30 µM.
Sequence of Chromo domain-containing protein 1 (Saccharomyces cerevisiae (strain ATCC 204508 / S288c) (Baker's yeast)) (P32657 whole entry, the tested form may be a part): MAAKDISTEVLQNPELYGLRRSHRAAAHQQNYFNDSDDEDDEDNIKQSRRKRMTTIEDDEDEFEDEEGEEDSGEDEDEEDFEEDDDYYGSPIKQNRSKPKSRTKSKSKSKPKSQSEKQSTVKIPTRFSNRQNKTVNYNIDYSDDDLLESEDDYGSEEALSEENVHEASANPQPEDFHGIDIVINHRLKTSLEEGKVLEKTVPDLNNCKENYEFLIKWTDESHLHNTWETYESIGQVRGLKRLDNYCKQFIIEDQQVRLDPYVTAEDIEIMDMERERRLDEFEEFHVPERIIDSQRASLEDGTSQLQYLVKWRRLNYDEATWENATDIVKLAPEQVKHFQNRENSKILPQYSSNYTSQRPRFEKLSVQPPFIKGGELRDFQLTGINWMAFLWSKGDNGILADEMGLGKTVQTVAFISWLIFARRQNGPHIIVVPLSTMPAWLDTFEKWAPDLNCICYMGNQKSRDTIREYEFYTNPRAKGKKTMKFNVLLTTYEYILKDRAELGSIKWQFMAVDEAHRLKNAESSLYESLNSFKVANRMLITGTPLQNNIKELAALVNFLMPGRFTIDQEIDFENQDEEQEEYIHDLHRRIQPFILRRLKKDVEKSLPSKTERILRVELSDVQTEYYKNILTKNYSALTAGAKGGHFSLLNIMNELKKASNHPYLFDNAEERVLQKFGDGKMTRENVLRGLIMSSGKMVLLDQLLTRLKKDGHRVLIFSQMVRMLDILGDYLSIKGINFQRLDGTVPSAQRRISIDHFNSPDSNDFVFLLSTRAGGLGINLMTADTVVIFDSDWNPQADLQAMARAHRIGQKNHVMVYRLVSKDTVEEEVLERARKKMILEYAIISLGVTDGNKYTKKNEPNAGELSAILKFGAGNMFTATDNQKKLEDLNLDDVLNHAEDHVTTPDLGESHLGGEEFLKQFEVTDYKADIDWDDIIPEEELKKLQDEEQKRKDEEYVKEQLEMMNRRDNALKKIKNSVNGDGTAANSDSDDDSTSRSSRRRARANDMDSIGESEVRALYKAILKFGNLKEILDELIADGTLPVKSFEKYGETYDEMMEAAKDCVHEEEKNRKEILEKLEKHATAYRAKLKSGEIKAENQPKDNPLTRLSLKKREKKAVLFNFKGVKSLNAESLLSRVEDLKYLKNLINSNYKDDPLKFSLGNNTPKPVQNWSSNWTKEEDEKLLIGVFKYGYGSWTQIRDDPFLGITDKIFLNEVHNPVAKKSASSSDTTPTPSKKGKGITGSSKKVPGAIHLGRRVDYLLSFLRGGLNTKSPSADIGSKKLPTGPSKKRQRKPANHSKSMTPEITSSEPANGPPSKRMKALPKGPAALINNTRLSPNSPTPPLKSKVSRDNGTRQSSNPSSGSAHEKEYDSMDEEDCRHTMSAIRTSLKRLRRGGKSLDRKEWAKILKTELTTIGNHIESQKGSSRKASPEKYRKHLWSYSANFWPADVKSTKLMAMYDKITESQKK

For some of these results: Measured potencies and affinities stand elsewhere.

Sequence of Sialic acid-binding Ig-like lectin 9 (Homo sapiens) (Q9Y336 whole entry): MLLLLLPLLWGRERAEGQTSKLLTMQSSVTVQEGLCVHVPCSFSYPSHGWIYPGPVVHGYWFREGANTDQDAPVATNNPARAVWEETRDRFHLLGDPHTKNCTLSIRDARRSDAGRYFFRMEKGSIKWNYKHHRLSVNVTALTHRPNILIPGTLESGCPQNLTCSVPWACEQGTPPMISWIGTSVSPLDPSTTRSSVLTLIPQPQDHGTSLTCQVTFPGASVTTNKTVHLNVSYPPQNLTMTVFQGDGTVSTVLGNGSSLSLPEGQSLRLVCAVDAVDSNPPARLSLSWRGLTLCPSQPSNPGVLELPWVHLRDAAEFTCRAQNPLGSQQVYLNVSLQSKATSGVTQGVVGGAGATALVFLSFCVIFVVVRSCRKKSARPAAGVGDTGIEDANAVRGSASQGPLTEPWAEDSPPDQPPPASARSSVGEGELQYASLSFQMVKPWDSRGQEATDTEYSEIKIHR
Sequence of Protein translocase subunit SecA (Escherichia coli (strain K12)) (P10408 whole entry): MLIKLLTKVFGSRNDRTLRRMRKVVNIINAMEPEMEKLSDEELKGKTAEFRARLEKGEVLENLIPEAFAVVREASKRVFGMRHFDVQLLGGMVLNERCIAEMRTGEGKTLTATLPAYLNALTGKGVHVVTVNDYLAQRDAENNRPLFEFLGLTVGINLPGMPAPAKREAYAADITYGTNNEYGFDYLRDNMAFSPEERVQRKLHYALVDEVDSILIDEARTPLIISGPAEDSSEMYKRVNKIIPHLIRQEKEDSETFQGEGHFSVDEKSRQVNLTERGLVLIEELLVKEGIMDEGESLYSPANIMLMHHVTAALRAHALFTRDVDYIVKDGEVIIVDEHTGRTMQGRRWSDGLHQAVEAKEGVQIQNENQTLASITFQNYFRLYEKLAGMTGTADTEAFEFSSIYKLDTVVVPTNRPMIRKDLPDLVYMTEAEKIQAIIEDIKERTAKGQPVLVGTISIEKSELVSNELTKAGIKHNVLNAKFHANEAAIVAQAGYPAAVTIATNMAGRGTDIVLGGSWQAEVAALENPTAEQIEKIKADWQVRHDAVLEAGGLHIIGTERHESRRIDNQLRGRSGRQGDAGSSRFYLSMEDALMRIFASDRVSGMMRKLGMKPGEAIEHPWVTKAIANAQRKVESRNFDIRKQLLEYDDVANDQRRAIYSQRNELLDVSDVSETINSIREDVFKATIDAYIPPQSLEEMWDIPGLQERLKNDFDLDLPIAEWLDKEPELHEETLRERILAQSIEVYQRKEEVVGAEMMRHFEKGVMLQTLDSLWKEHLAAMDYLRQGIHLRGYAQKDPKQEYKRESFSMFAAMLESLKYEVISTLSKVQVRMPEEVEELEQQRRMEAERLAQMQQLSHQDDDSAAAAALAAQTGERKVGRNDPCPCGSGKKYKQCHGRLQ

Turning to `CCC(OC)C(=O)N1CCc2nc(NC)nc(C(=O)N3CCCC3)c2C1` (stereo unspecified), the Percent Effect was -2.18% in [1]; 2.74% in assay [2]; -1.95% in assay [3]; 7.16% in [4]; -1.39% in the assay on Trypanosoma cruzi; -9.58% in [5]. For the same molecule, the Percent Effect in [6] was 15.5%; in the assay filed under Homo sapiens, 19.2%; in assay [7] it was 5.21%; in assay [8] it was 16.1%; in assay [9], -3.16%.

Regarding `CC(Cn1ccnc1)NC(=O)NCCc1ccc2c(c1)OCCO2` (stereo unspecified), the Percent Effect is -3.57% in [1]; 18.2% in [2]; -10.2% in [3]; -0.77% in [4]; -10.1% with Trypanosoma cruzi; 0.712% in assay [5]. The Percent Effect in assay [6] was 15.7%; in the assay listed under Homo sapiens, 31.7%; in assay [7], 4.85%; in assay [8] it was 2.44%; in assay [9], -8.39%.

Regarding `c1cncc(-c2ccc3c(c2)C2(CC3)CCN(c3nncs3)CC2)c1`, the Percent Effect in assay [1] was -0.421%; in [2], 0%; in assay [3] it was 3.46%; in assay [4] it was 8.96%; in the assay with Trypanosoma cruzi, 5.56%; in assay [5], 1.6%. In addition, the Percent Effect was 14.5% in assay [6]; 47.4% in the assay listed under Homo sapiens; 14.6% in assay [7]; 8.64% in assay [8]; 2.02% in assay [9].

For `Cc1n[nH]c(C(=O)NCc2ccnc(OCC(F)(F)F)c2)c1Br`, the Percent Effect in assay [1] was -4.7%; in assay [2], 23.7%; in [3], -2.47%; in [4], 1.14%; in the assay on Trypanosoma cruzi, 8.08%; in assay [5] it was -0.383%. Further, the Percent Effect in assay [6] is 18.4%; in the assay filed under Homo sapiens, 5.22%; in assay [7], 6.37%; in [8] it was 24.4%; in [9], -11.1%.

Take `CC1CCCN(Cc2csc(-c3ncccn3)n2)CC1` (stereo unspecified): the Percent Effect in assay [1] was -3.33%; in assay [2], -16.2%; in assay [3], -12.5%; in assay [4], 18.6%; in the assay with Trypanosoma cruzi, 8.26%; in assay [5], -1.66%. Further, the Percent Effect in assay [6] came to 20.5%; in the assay listed under Homo sapiens it was 29.2%; in assay [7] it was 13.9%; in assay [8], 15.8%; in assay [9] it was 2.62%.

With `Cc1cnn(CCC(=O)N2CCN(c3nc(C)cs3)CC2)c1`, the Percent Effect in [1] was -5.41%; in assay [2], 17.7%; in assay [3], -10.1%; in [4], 9.63%; with Trypanosoma cruzi, 5.76%; in [5], -2.66%. Moreover, the Percent Effect in assay [6] was 11.6%; in the assay filed under Homo sapiens, 1.73%; in [7], 4.43%; in assay [8], 24.1%; in assay [9] it was -8.6%.

Take `CSCC(=O)N1CCCC(n2ccnc2C(C)C)C1` (stereo unspecified): the Percent Effect was -0.321% in [1]; 15.8% in [2]; -1.19% in assay [3]; -13.5% in assay [4]; -6.63% in the assay on Trypanosoma cruzi; 5.4% in [5]. Moreover, the Percent Effect is 6.01% in [6]; -1.49% in the assay filed under Homo sapiens; 8.37% in assay [7]; 18.5% in assay [8]; -9.2% in assay [9].

For `CC(C)C(C(=O)N1CCC(N(C)c2cccnn2)CC1)n1cncn1` (stereo unspecified), the Percent Effect was -2.45% in [1]; 0% in [2]; -10.6% in assay [3]; 4.35% in assay [4]; -3.49% in the assay with Trypanosoma cruzi; 4.01% in assay [5]. Besides, the Percent Effect in [6] was 9.01%; in the assay listed under Homo sapiens, 11.7%; in assay [7] it was -0.493%; in assay [8], 1.24%; in assay [9], 6.08%.

In the case of `COCCC(=O)N1CC2(CCN(Cc3cccc(Cl)c3)CC2)C1`, the Percent Effect in assay [1] is -1.79%; in assay [2], 5.33%; in [3], 5.28%; in assay [4], 2.57%; in the assay with Trypanosoma cruzi it was -7.09%; in assay [5], 3.03%. Besides, the Percent Effect in [6] was 10.8%; in the assay listed under Homo sapiens it was 6%; in assay [7], 4.25%; in assay [8], 11.5%; in [9], -4.02%.

Take `CC(C)c1nnc2n1CCN(CC(=O)N1CCc3ccccc3C1)C2`: the Percent Effect is -3.76% in assay [1]; 2.63% in assay [2]; -2.4% in [3]; 1.05% in assay [4]; 6.01% in the assay on Trypanosoma cruzi; -1.53% in assay [5]. Further, the Percent Effect in [6] is -0.167%; in the assay listed under Homo sapiens, 5.07%; in assay [7], 7.35%; in assay [8], 9.76%; in [9] it was -9.88%.

`COCCO[C@H]1CCN(C(=O)c2ccc[nH]2)[C@H]1Cc1ccncc1`: the Percent Effect in assay [1] was -5.53%; in [2] it was 0%; in assay [3], 12.9%; in assay [4], 1.19%; in the assay on Trypanosoma cruzi, -3.74%; in assay [5], -2.1%. In addition, the Percent Effect in [6] was 2.73%; in the assay listed under Homo sapiens, -2.22%; in assay [7], 3.19%; in assay [8], 6.41%; in assay [9], 0.525%.
